Source: PubChem BioAssay (NCATS)
Records with an inconclusive call do not appear. Entries that show only a call come without a potency. Unmarked numbers belong to inactive results. The source made the active and inactive calls. Calls come from the whole dose curve; as a rule, active = well fitted curve in the direction sought with a large enough effect; inconclusive = small, poorly fitted or top-dose-only effect, or another doubt; inactive = no such curve, though single readings can be large; an effect the other way counts as inactive or inconclusive.

What was measured:
[1] = molecular target: Cellular tumor antigen p53 (Homo sapiens) (UniProt P04637); assay: Primary qHTS for small molecule compounds that upregulate eGFP-tagged delta133p53alpha (in N-terminal) cells. (AID 2060322); conditions: NCI-H358 eGFP-delta133p53alpha fluorescence, 24 h; activation: stronger effect = higher value; note: nearly all actives have a fitted effect of over 75% in size; note: potency is the fitted concentration of half-maximal effect;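 for activation: cells pre-induced with doxycycline then dosed without doxycycline; series mostly up to about 56 µM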
Chain of Cellular tumor antigen p53 (Homo sapiens) (P04637 whole entry, looked up): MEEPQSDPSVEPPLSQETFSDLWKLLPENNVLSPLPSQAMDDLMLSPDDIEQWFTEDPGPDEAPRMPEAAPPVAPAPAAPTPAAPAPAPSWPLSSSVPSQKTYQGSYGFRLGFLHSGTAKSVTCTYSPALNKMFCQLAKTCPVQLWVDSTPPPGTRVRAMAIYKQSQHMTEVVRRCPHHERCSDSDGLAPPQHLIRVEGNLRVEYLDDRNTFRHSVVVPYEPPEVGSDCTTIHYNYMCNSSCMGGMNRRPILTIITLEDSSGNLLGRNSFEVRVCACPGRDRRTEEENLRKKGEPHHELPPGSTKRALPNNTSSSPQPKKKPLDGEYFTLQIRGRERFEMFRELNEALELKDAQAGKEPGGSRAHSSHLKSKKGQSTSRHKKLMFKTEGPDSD
Method in brief: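 NCI-H358 cells pre-induced 24 h with 10 ng/ml doxycycline for eGFP-delta133p53alpha, plated dox-free and exposed 24 h at 37C to titrated compounds. Fixed, Hoechst-stained; gated GFP peak intensity by laser scanning cytometry, normalized to DMSO (0%) and 57.5 uM 5-azacytidine (100%).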

[2] = molecular target: Aldehyde dehydrogenase, mitochondrial (Homo sapiens) (UniProt P05091); assay: qHTS for Inhibitors of the Aldehyde Dehydrogenase Family (ALDH2) Primary screen (AID 2061308); note: nearly all actives have a fitted effect of over 55% in size
[3] = molecular target: Retinaldehyde dehydrogenase 3 (Homo sapiens) (UniProt P47895); assay: qHTS for Inhibitors of the Aldehyde Dehydrogenase Family (ALDH1A3) Primary screen (AID 2061315)

SMILES | activation [1] | Potency [2] | Potency [3] | activity change, negative = inhibition [2] | activity change, negative = inhibition [3] | Potency [1]
COC1CC(=O)CCC(C)OC(=O)CC1O (stereo unspecified) | -6.87% | inactive | inactive |  |  | 
C=CC(C)(C)C1(CC2NC(=O)C3CCCN3C2=O)C(=O)Nc2cc3c(cc21)C=CC(C)(C)O3 (stereo unspecified) | 6.87% | inactive | inactive |  |  | 
CCc1nn(CCO)c(CC)c1Oc1cc(C#N)cc(C#N)c1 | 11.9% | inactive | inactive |  |  | 
COc1cc(CO)cc(OC)c1O[C@@H]1O[C@H](CO)[C@@H](O)[C@H](O)[C@H]1O | -2.68% | inactive | inactive |  |  | 
O=C(OCC1OC(Oc2ccc(O)cc2COC(=O)C2(O)C(O)CCC(=O)C2OC(=O)C2C=CCC2)C(OC(=O)C2C=CCC2)C(O)C1O)C1C=CCC1 (stereo unspecified) | -3.05% | inactive | inactive |  |  | 
C[C@@H]1O[C@@H](O[C@H]2[C@H](OC(=O)[C@]34CCC(C)(C)C[C@H]3C3=CCC5[C@@]6(C)C[C@@H](O)[C@@H](O[C@@H]7O[C@H](CO)[C@@H](O)[C@H](O)[C@H]7O)[C@@](C)(CO)C6[C@H](O)C[C@@]5(C)[C@]3(C)CC4)OC[C@H](O)[C@@H]2O)[C@H](O)[C@H](O[C@@H]2OC[C@](O)(CO)[C@H]2O)[C@H]1O[C@@H]1OC[C@@H](O)[C@H](O[C@H]2O[C@H](C)[C@@H](O)[C@H](O)[C@@H]2O)[C@H]1O (stereo partly specified) | 6.25% |  |  | 9.79% [at 11.2 µM] | 2.17% [at 11.2 µM] | 
CN1[C@@H]2CC[C@H]1CC(NC(=O)n1c(=O)[nH]c3ccccc31)C2 (stereo partly specified) | -9.21% | inactive | inactive |  |  | 
C=C[C@H]1[C@H](O[C@@H]2O[C@H](CO)[C@@H](O)[C@H](O)[C@H]2O)OC=C(C(=O)OC)[C@H]1C/C=C(/C=O)[C@@H]1C(C(=O)OC)=CO[C@@H](O[C@@H]2O[C@H](CO)[C@@H](O)[C@H](O)[C@H]2O)[C@@H]1C=C | -22.1% | inactive | inactive |  |  | 
Nc1nc(-n2cc(C(=O)O)c(=O)c3cc(F)c(N4CC(O)C4)c(Cl)c32)c(F)cc1F | 13% | inactive | inactive |  |  | 
C=C1CC[C@@H]2[C@@](C)(CO[C@@H]3O[C@H](CO)C(O)[C@H](O)C3O)[C@H](O)CC[C@@]2(C)[C@@H]1CC/C(C)=C/CO (stereo partly specified) | -5.36% | inactive | inactive |  |  | 
C=C[C@H]1[C@H](O[C@@H]2O[C@H](CO)[C@@H](O)[C@H](O)[C@H]2O)OC=C2C(=O)N3Cc4c([nH]c5ccccc5c4=O)[C@@H]3C[C@H]21 | 0.893% | inactive | inactive |  |  | 
C[C@H]1CC(=O)C2=C(C1)C(O)C(O)[C@@]1(O)[C@H]2C(=O)c2cccc(O)c2[C@@H]1O (stereo partly specified) | 3.05% | inactive | inactive |  |  | 
CC1(C)CC[C@]2(C(=O)O[C@@H]3O[C@H](CO)[C@@H](O)[C@H](O)[C@H]3O)CC[C@]3(C)C(=CCC4[C@@]5(C)C[C@@H](O)[C@H](O)C(CO)(CO)C5CC[C@]43C)C2[C@@H]1O (stereo partly specified) | -15.3% | inactive | inactive |  |  | 
COc1c2c(c(C)c3c1C(=O)OC3)O[C@@]1(C)C[C@@H](OC(C)=O)[C@]34O[C@](OC)(CC[C@]3(C)[C@H]1C2)OC4(C)C | -5.36% | inactive | inactive |  |  | 
CC1(C)SC2C(NC(=O)[C@H](NC(=O)N3CCNC3=O)c3ccccc3)C(=O)N2C1C(=O)O (stereo partly specified) | 17% | inactive | inactive |  |  | 
O=C(CCC1CCN(Cc2ccccc2)CC1)c1ccc2c(c1)NCCCC2 | 6.33% | inactive | inactive |  |  | 
CNc1nc(Cc2ccccc2)nc2c1CCNC[C@@H]2C | 19% | inactive | inactive |  |  | 
CC1(C)SC2C(NC(=O)[C@H](C(=O)O)c3ccsc3)C(=O)N2C1C(=O)O (stereo partly specified) | 3.67% | inactive | inactive |  |  | 
COc1cc(/C=C/C(=O)O)ccc1O[C@@H]1O[C@H](CO)[C@@H](O)[C@H](O)[C@H]1O[C@@H]1OC[C@](O)(CO)[C@H]1O | -13% | inactive | inactive |  |  | 
C[C@]12C=C[C@@]3(CCC4[C@](C)(CO)CCC[C@@]4(C)C3CC1)C2 (stereo partly specified) | -5.36% | inactive | inactive |  |  | 
C/C=C(\C)C(=O)O[C@H]1C=CC(=O)O[C@H]1/C=C/[C@@H](O)[C@H](C)O |  | inactive | inactive |  |  | 26.9 µM (active)
O=C(c1ccc(F)cc1)N1CCCC(c2nc(-c3ccc(F)cc3)no2)C1 (stereo unspecified) | -1.91% | inactive | inactive |  |  | 
